According to PubChem BioAssay (EPA / NIEHS):
Activity calls are given as the source filed them. How the source made its calls: active means hit-call score of the fitted dose curve at least 0.9, where 1 is the maximum; inactive means score below 0.9.

Columns and labels:
Conditions in all cases: mRNA level, 48 h; actives raise or lower the signal
[1] = read-out: DNA damage-inducible transcript 3 (DDIT3), DDIT3 (gene 1649); assay: LTEA_HepaRG_DDIT3: Life Technologies and Expression Analysis (LTEA) Assay for DNA damage-inducible transcript 3 (DDIT3) using HepaRG (AID 2283488)
Procedure, shortened: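 Changes in DDIT3 transcript, in either direction relative to 0.5% DMSO vehicle, were quantified by TaqMan qRT-PCR after 48 h chemical exposure of HepaRG cells at 8 concentrations, maximum 100 uM.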

[2] = read-out: Pro-epidermal growth factor (Homo sapiens) (UniProt P01133); assay: LTEA_HepaRG_EGF: Life Technologies and Expression Analysis (LTEA) Assay for Epidermal growth factor (EGF) using HepaRG (AID 2283489)
Procedure, shortened: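 qRT-PCR readout of EGF transcript after 48 h chemical exposure of HepaRG cells; eight concentrations from 100 uM down in half-log steps, duplicate wells, 0.5% DMSO vehicle. Bidirectional curve fitting against DMSO baseline.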

[3] = read-out: Early growth response protein 1 (EGR1) transcription factor, EGR1 (gene 1958); assay: LTEA_HepaRG_EGR1: Life Technologies and Expression Analysis (LTEA) Assay for Early growth response protein 1 (EGR1) transcription factor using HepaRG (AID 2283490)
Procedure, shortened: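 Differentiated HepaRG cells in serum-free induction medium exposed 48 hours, duplicate, to 8 half-log concentrations up to 100 uM in 0.5% DMSO. EGR1 mRNA measured by TaqMan qRT-PCR, normalized to ACTB, GAPDH, POLR2A; bidirectional fit versus DMSO.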

[4] = read-out: Ezrin (EZR), EZR (gene 7430); assay: LTEA_HepaRG_EZR: Life Technologies and Expression Analysis (LTEA) Assay for Ezrin (EZR) using HepaRG (AID 2283491)
Procedure, shortened: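 Differentiated human HepaRG cells, 48 h after plating, were exposed in serum-free induction medium for 48 hours to eight half-log concentrations up to 100 uM in 0.5% DMSO. EZR mRNA was measured by TaqMan qRT-PCR, normalized to ACTB, GAPDH and POLR2A, and fitted bidirectionally against DMSO.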

CYP2C8 (gene 1558) = assay: LTEA_HepaRG_CYP2C8: Life Technologies and Expression Analysis (LTEA) Assay for CYP2C8 using HepaRG (AID 2283483)
Procedure, shortened: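 Differentiated HepaRG cells in serum-free induction medium exposed 48 h in duplicate to 8 half-log concentrations from 100 uM in 0.5% DMSO. CYP2C8 mRNA by qRT-PCR normalized to ACTB, GAPDH, POLR2A; bidirectional fit versus DMSO.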

CYP2C9 (gene 1559) = assay: LTEA_HepaRG_CYP2C9: Life Technologies and Expression Analysis (LTEA) Assay for CYP2C9 using HepaRG (AID 2283484)
Procedure, shortened: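 Differentiated human HepaRG cells in serum-free induction medium were exposed 48 h to chemicals in 8-point half-log series from 100 uM (0.5% DMSO), in duplicate. CYP2C9 mRNA was measured by qRT-PCR, normalized to ACTB/GAPDH/POLR2A, with bidirectional fitting versus DMSO.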

CYP2E1 (gene 1571) = assay: LTEA_HepaRG_CYP2E1: Life Technologies and Expression Analysis (LTEA) Assay for CYP2E1 using HepaRG (AID 2283485)
Procedure, shortened: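 Differentiated HepaRG cells were treated in duplicate for 48 h with chemicals in 0.5% DMSO, from 100 uM downward in half-log dilutions. RNA was then analysed by qRT-PCR for CYP2E1 induction or loss.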

CYP4A11 (gene 1579) = assay: LTEA_HepaRG_CYP4A11: Life Technologies and Expression Analysis (LTEA) Assay for CYP4A11 using HepaRG (AID 2283486)
Procedure, shortened: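 CYP4A11 transcript levels were quantified by TaqMan qRT-PCR after HepaRG human liver cells were treated for 48 hours with test chemicals (top 100 uM, half-log dilutions, 0.5% DMSO). Gain or loss of signal was fitted relative to DMSO.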

[5] = read-out: Cytochrome P450 3A4 (Homo sapiens) (UniProt P08684); assay: LTEA_HepaRG_CYP3A4: Life Technologies and Expression Analysis (LTEA) Assay for CYP3A4 using HepaRG (AID 2283487)
Procedure, shortened: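 Differentiated HepaRG cells in serum-free induction medium exposed in duplicate for 48 h to 8 half-log concentrations up to 100 uM in 0.5% DMSO. CYP3A4 mRNA measured by qRT-PCR normalized to ACTB, GAPDH and POLR2A; bidirectional fit versus DMSO.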

[6] = read-out: Cytochrome P450 3A7 (Homo sapiens) (UniProt P24462); assay: LTEA_HepaRG_CYP3A7: Life Technologies and Expression Analysis (LTEA) Assay for CYP3A7 using HepaRG (AID 2283492)
Procedure, shortened: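 CYP3A7 transcript levels were read by TaqMan qRT-PCR on Fluidigm arrays after 48 h chemical exposure of human HepaRG cells, with housekeeping-gene normalisation. Eight half-log concentrations up to 100 uM in 0.5% DMSO were tested in duplicate.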

Measured: AC50

Sequence of Cytochrome P450 3A4 (Homo sapiens) (P08684 whole entry, looked up): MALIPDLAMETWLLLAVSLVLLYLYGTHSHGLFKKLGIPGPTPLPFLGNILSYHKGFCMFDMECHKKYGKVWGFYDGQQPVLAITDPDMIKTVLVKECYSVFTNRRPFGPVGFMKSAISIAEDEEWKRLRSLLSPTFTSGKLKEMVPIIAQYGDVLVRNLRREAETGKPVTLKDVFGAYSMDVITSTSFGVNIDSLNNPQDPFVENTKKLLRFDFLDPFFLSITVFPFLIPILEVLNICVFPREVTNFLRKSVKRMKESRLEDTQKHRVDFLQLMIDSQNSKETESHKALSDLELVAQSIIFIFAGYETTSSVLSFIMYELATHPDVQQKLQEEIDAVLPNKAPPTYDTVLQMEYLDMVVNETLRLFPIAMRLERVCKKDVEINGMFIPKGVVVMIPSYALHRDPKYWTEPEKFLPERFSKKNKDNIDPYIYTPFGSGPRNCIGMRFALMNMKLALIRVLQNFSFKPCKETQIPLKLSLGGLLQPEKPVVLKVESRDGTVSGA
Sequence of Cytochrome P450 3A7 (Homo sapiens) (P24462 whole entry, looked up): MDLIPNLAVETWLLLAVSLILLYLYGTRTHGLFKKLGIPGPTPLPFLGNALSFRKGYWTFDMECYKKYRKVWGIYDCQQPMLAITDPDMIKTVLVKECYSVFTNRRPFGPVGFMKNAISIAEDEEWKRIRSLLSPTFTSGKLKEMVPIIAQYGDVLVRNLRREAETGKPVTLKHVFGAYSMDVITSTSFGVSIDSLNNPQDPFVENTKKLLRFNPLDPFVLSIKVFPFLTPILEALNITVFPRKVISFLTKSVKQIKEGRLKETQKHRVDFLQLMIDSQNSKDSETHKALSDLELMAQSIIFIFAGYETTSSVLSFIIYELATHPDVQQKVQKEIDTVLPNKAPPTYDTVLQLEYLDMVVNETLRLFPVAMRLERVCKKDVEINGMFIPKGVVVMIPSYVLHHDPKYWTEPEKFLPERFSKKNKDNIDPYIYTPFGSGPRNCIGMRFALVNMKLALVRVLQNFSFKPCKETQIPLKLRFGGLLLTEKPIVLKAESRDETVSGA

CS(=O)(=O)c1ccc([C@@H](CC2CCCC2)C(=O)Nc2cnccn2)cc1Cl
active: [1] 71.2 µM | [3] 83.9 µM
inactive: [2] | [4]

OCC(CO)(CBr)CBr
active: CYP4A11 (gene 1579) 0.411 µM
inactive: CYP2C8 (gene 1558) | CYP2C9 (gene 1559) | CYP2E1 (gene 1571) | [5] | [1] | [2] | [3] | [4] | [6]

O=C1NS(=O)(=O)c2ccccc21
inactive: CYP2C8 (gene 1558) | CYP2C9 (gene 1559) | CYP2E1 (gene 1571) | CYP4A11 (gene 1579) | [5] | [1] | [2] | [3] | [4] | [6]

CCCCC(CC)C(=O)O (configuration not stated)
inactive: CYP2C8 (gene 1558) | CYP2C9 (gene 1559) | CYP2E1 (gene 1571) | CYP4A11 (gene 1579) | [5] | [1] | [2] | [3] | [4] | [6]

Cc1[nH]nc2c1N=C(c1ccccc1Cl)c1cc([N+](=O)[O-])ccc1N2
active: CYP2C8 (gene 1558) 7.45 µM | CYP2C9 (gene 1559) 5.12 µM | CYP2E1 (gene 1571) 10.1 µM | CYP4A11 (gene 1579) 5.26 µM | [5] 77.6 µM | [4] 1.38 µM | [6] 2.83 µM
inactive: [1] | [2] | [3]

CN(Cc1cnc2nc(N)nc(N)c2n1)c1ccc(C(=O)N[C@@H](CCC(=O)O)C(=O)O)cc1
inactive: CYP2C8 (gene 1558) | CYP4A11 (gene 1579) | [5] | [1] | [2] | [4] | [6]
active: CYP2E1 (gene 1571) 0.222 µM | [3] 0.121 µM

CCCCc1oc2ccccc2c1C(=O)c1cc(I)c(OCCN(CC)CC)c(I)c1
inactive: [2]
active: [1] 56.8 µM | [3] 61 µM | [4] 58.2 µM

CCCCCCCCCCCCOS(=O)(=O)O
active: CYP2C9 (gene 1559) 79 µM | CYP2E1 (gene 1571) 92.9 µM | [1] 71.9 µM
inactive: [2] | [3] | [4]

O=C(CCCN1CCC(O)(c2ccc(Cl)cc2)CC1)c1ccc(F)cc1
active: CYP2C9 (gene 1559) 77.8 µM | CYP2E1 (gene 1571) 66.2 µM | CYP4A11 (gene 1579) 73.5 µM | [1] 73.9 µM | [3] 94.4 µM | [6] 75.8 µM
inactive: CYP2C8 (gene 1558) | [2] | [4]

CCCCCCCCCCCCCCC
active: CYP2E1 (gene 1571) 1.94 µM | [5] 8.75 µM | [6] 14.9 µM
inactive: CYP2C8 (gene 1558) | CYP2C9 (gene 1559) | CYP4A11 (gene 1579) | [1] | [2] | [3] | [4]

CCCCC=O
inactive: CYP2C8 (gene 1558) | CYP2C9 (gene 1559) | CYP2E1 (gene 1571) | CYP4A11 (gene 1579) | [5] | [1] | [2] | [3] | [4] | [6]

O=C(c1ccccc1)c1ccccc1
inactive: [1] | [2] | [3] | [4]

CCC(C)c1ccccc1O (configuration not stated)
inactive: CYP2C8 (gene 1558) | CYP2C9 (gene 1559) | CYP2E1 (gene 1571) | CYP4A11 (gene 1579) | [5] | [1] | [2] | [3] | [4] | [6]

CN(C)CCOC(c1ccccc1)c1ccccc1
inactive: [1] | [2] | [3] | [4]

N=C(N)c1ccc(OCCCCCOc2ccc(C(=N)N)cc2)cc1
inactive: [4]
active: CYP2C8 (gene 1558) 3.73 µM | CYP2E1 (gene 1571) 6.51 µM | CYP4A11 (gene 1579) 3.02 µM | [1] 3.45 µM | [2] 22.2 µM | [3] 27.1 µM

CC(=O)Nc1ccc(O)cc1
inactive: CYP2C8 (gene 1558) | CYP2C9 (gene 1559) | CYP2E1 (gene 1571) | CYP4A11 (gene 1579) | [5] | [1] | [2] | [3] | [4] | [6]
